Results filed as inconclusive are left out. The source made the active and inactive calls. The calls were made as follows: active = hit-call score of the fitted dose curve at least 0.9, where 1 is the maximum; inconclusive = response in the unintended direction; inactive = score below 0.9.

Read-out in this experiment: Cytochrome P450 2B6 (Homo sapiens) (UniProt P20813)
The experiment in a line: CLD_CYP2B6_6hr: CellzDirect (CLD) Gene Expression Assay for xenobiotic metabolism (CYP2B6) at 6 hours (AID 2283677).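 Also: actives raise CYP2B6 transcript above DMSO baseline so AC50 marks an inducer.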 On the procedure:
CLD_6hr is a cell-based, multiplexed-readout assay that uses hepatocyte, a human liver primary cell, with measurements taken at 6 hours after chemical dosing in a 96-well plate.CLD_CYP2B6_6hr is one of 16 assay component(s) measured or calculated from the CLD_6hr assay. It is designed to make measurements of mRNA induction, a form of inducible reporter, as detected with chemiluminescence signals by Quantitative Nuclease Protection Assay (qNPA) technology.Data from the assay component CLD_CYP2B6_6hr was analyzed at the endpoint, CLD_CYP2B6_6hr, in the positive analysis fitting direction relative to DMSO as the negative control and baseline of activity. Using a type of inducible reporter, gain-of-signal activity can be used to understand changes in the reporter gene as they relate to the gene CYP2B6. Furthermore, this assay endpoint can be referred to as a primary readout. To generalize the intended target to other relatable targets, this assay endpoint is annotated to the cyp intended target family, where subfamily is xenobiotic metabolism.
Human hepatocyte cultures were treated daily for two consecutive days with fresh dosing solutions containing appropriate concentrations of the 320 ToxCast chemicals (chemical identities were blinded to CellzDirect and other ToxCast collaborators), vehicle control (0.2% DMSO), and positive control inducers as summarized in Table 1. Due to the large number of treatment groups and chemicals examined, the ToxCast chemicals were divided into two groups (spanning two independent cultures of hepatocytes from separate donor preparations (Hu778: ToxCast plates 1 and 2; Hu776: ToxCast plates 3 and 4). Each preparation of human hepatocyte cultures was treated with respective vehicle control, medium only control, set of six positive controls/reference chemicals for the five hepatic receptor pathways, and a subset of eight of the ToxCast chemicals (indoxacarb, pyrithiobac-sodium, norflurazon, cyhalofop-butyl, methomyl, thiram, acetochlor, and propiconazole). These replicate data, coupled with internal replicates designed within the blinded ToxCast chemical library, provided additional data to evaluate interindividual differences between hepatocyte preparations and their potential impact on chemical profiles.Cell morphology and integrity were evaluated using phase-contrast microscopy as an indicator of hepatocyte cell health (Tyson & Green, 1987). Cultures for each treatment group (i.e., media, vehicle [0.2% DMSO], positive control inducers [multiple concentrations], and the ToxCast chemicals [multiple concentrations]) were observed and cell morphology was assessed relative to vehicle control cultures at each harvest time point (0, 6, 24, or 48 h). […] Images were evaluated at the conclusion of the study to assess changes in cell integrity and account for the effects of chemical exposure on uncharacteristic changes in concentration-dependent gene expression profiles. The results from these determinations of apparent cytotoxicity were annotated (yes/no) alongside the corresponding qNPA data for reference.At the conclusion of each treatment period, hepatocyte cultures (96-well) were washed with 1 volume of HBSS, lysed by addition of 25 ul ArrayPlate lysis buffer (HTG, Tucson, AZ), and 70 ul/well of Denaturation Oil, denatured by incubation at 95C for 10 min, and frozen at approximately -70C until analysis by nuclease protection assay (qNPA) (Roberts et al., 2007). For qNPA analysis, cell lysates were thawed at 50C for approximately 30 min, qNPA probes were added, and samples were incubated at 95C for 10 min to begin the detection process by denaturing the target RNA, dissociating the duplexes and secondary structure hybridization. At the conclusion of the hybridization period, S1 nuclease reagent was added to each sample to digest all nonprotected nucleotides at 50C for 60-90 min. […]
`CCOP(=S)(Oc1cnc(C(C)(C)C)nc1)OC(C)C` (stereo not given): the concentration at half-maximal activity (AC50) was 0.47 µM (active). As to `O=[N+]([O-])c1cc(C(F)(F)F)c(Cl)c([N+](=O)[O-])c1Nc1ncc(C(F)(F)F)cc1Cl`, the call was inactive. In the case of `CCOC(=O)COc1cc(-c2nn(C)c(OC(F)F)c2Cl)c(F)cc1Cl`, the AC50 was 2.63 µM (active).

Take `CCC(=NOC/C=C/Cl)C1=C(O)CC(C2CCOCC2)CC1=O` (stereo not given): the outcome was inactive.

In the case of `CC(COc1ccc(Oc2ccccc2)cc1)Oc1ccccn1` (stereo not given), the AC50 was 3.97 µM (active). As for `COc1cc(OC)nc(Sc2cccc(Cl)c2C(=O)O)n1`, the compound was classed as inactive. For the compound `C#CC(C)(C)NC(=O)c1cc(Cl)cc(Cl)c1`, the AC50 was 4.15 µM (active). `CC1=NNC(=O)N(/N=C/c2cccnc2)C1`: the compound was called inactive. Consider `CSC1=N[C@@](C)(c2ccccc2)C(=O)N1Nc1ccccc1`, for which the half-maximal activity concentration (AC50) was 1.88 µM (active). `CSc1nc(NC(C)C)nc(NC(C)C)n1`: the half-maximal activity concentration (AC50) was 4.01 µM (active). In the case of `CNC(=O)Oc1cccc2c1OC(C)(C)O2`, the half-maximal activity concentration (AC50) is 2.74 µM (active). With `CCOP(=S)(OCC)OC(Cl)C(Cl)(Cl)Cl` (stereo not given), the AC50 was 0.833 µM (active). As to `CCCSP(=O)(OCC)Oc1ccc(Br)cc1Cl` (stereo not given), the AC50 was 3.75 µM (active). Take `CCCCOC(=O)c1ccccc1C(=O)O`: the call was inactive. For `CC(C)N(C(=O)SCC(Cl)=C(Cl)Cl)C(C)C`, the AC50 is 5.4 µM (active). With `CNC(=O)ON=C(SC)C(=O)N(C)C`, the outcome was inactive. Take `CCCCOC(=O)[C@@H](C)Oc1ccc(Oc2ccc(C#N)cc2F)cc1`: the compound was classed as inactive.

Consider `CCc1cccc(C)c1N(C(=O)CCl)C(C)COC` (stereo not given), for which the half-maximal activity concentration (AC50) was 0.596 µM (active). The same measure, in the same setting: the result for `C#CCC1=C(C)C(OC(=O)C2C(C=C(C)C)C2(C)C)CC1=O` (stereo not given) reads 1.08 µM (active); that for `Cc1nn(-c2cc(NS(C)(=O)=O)c(Cl)cc2Cl)c(=O)n1C(F)F`, 4.25 µM (active).

On to `CC1(C(=O)Nc2ccc(O)c(Cl)c2Cl)CCCCC1`, for which the outcome was inactive. Turning to `COc1cccc(C(=O)NN(C(=O)c2cc(C)cc(C)c2)C(C)(C)C)c1C`, the AC50 was 1.29 µM (active). In the case of `CCCSP(=O)(OCC)SCCC`, the half-maximal activity concentration (AC50) is 0.374 µM (active). As to `CCOP(=O)(OCC)Oc1cc(C)nc(C(C)C)n1`, the half-maximal activity concentration (AC50) is 20 µM (active). With `C[Si](Cn1cncn1)(c1ccc(F)cc1)c1ccc(F)cc1`, the AC50 was 32.4 µM (active). For the compound `CN(C)C(=O)Nc1cccc(C(F)(F)F)c1`, the outcome was inactive. Regarding `CC(C)[C@H](C(=O)O[C@H](C#N)c1cccc(Oc2ccccc2)c1)c1ccc(Cl)cc1`, the AC50 is 3.42 µM (active). As for `CNc1cnn(-c2cccc(C(F)(F)F)c2)c(=O)c1Cl`, the half-maximal activity concentration (AC50) was 8.33 µM (active). Take `O=C(O)c1cc(Oc2ccc(C(F)(F)F)cc2Cl)ccc1[N+](=O)[O-]`: the result was inactive. Consider `C[N+]1(C)CCCCC1`, for which the call was inactive.

Regarding `CCC(CC)Nc1c([N+](=O)[O-])cc(C)c(C)c1[N+](=O)[O-]`, the AC50 was 3.47 µM (active). On to `CC(=NC#N)N(C)Cc1ccc(Cl)nc1`, for which the result was inactive.

Regarding `CCC(=O)Nc1ccc(Cl)c(Cl)c1`, the AC50 is 7.9 µM (active). With `FC(F)C(F)(F)OCC(Cn1cncn1)c1ccc(Cl)cc1Cl` (stereo not given), the concentration at half-maximal activity (AC50) was 1.12 µM (active). Take `COP(=O)(OC)OC(Br)C(Cl)(Cl)Br` (stereo not given): the compound was classed as inactive. Consider `CCOC(=O)CC(SP(=O)(OC)OC)C(=O)OCC` (stereo not given), for which the half-maximal activity concentration (AC50) is 14.4 µM (active). With `CCCOc1nn(C(=O)NS(=O)(=O)c2ccccc2C(=O)OC)c(=O)n1C`, the compound was called inactive. On to `CCOP(=O)(NC(C)C)Oc1ccc(SC)c(C)c1` (stereo not given), for which the concentration at half-maximal activity (AC50) was 3.13 µM (active). With `CC(C1CC1)C(O)(Cn1cncn1)c1ccc(Cl)cc1` (stereo not given), the half-maximal activity concentration (AC50) was 1.28 µM (active). For `CON=C(C(=O)OC)c1ccccc1CON=C(C)c1cccc(C(F)(F)F)c1`, the concentration at half-maximal activity (AC50) is 10.2 µM (active).

The values are drawn from PubChem BioAssay (EPA / NIEHS).
